# Results: PubChem BioAssay (NCI)
# Compounds without any hit were thinned out: in the full panel of roughly 83,000, 20% have a hit.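 Note: values are percent growth. 100 is the growth of untreated cells, values between 100 and 0 indicate rising inhibition; between -100 and 0 indicates cell death.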 Unmarked numbers belong to inactive results. Calls of active or inactive are those of the source. The calls were made as follows: active = growth percent below 10; inactive = the rest.
# Columns and labels:
# Test in all cases: NCI-60 one-dose screen, 48 h (100 = growth as untreated, 0 = no growth, -100 = all killed)
# Conditions in all cases: 10 µM
# SK-MEL-2 melanoma = test system: SK-MEL-2 melanoma
# EKVX NSCLC = test system: EKVX NSCLC
# SN12C renal = test system: SN12C renal
# UO-31 renal = test system: UO-31 renal
# TK-10 renal = test system: TK-10 renal
# ACHN renal = test system: ACHN renal
# CAKI-1 renal = test system: CAKI-1 renal
# A498 renal = test system: A498 renal
# CCRF-CEM leukemia = test system: CCRF-CEM leukemia
# MOLT-4 leukemia = test system: MOLT-4 leukemia
# RPMI-8226 leukemia = test system: RPMI-8226 leukemia
# OVCAR-8 ovarian = test system: OVCAR-8 ovarian
# OVCAR-5 ovarian = test system: OVCAR-5 ovarian
# OVCAR-4 ovarian = test system: OVCAR-4 ovarian
# SK-OV-3 ovarian = test system: SK-OV-3 ovarian
# IGROV1 ovarian = test system: IGROV1 ovarian
# OVCAR-3 ovarian = test system: OVCAR-3 ovarian
# HS 578T breast = test system: HS 578T breast
# NCI/ADR-RES ovarian = test system: NCI/ADR-RES ovarian
Compound,growth (SK-MEL-2 melanoma),growth (EKVX NSCLC),growth (SN12C renal),growth (UO-31 renal),growth (TK-10 renal),growth (ACHN renal),growth (CAKI-1 renal),growth (A498 renal),growth (CCRF-CEM leukemia),growth (MOLT-4 leukemia),growth (RPMI-8226 leukemia),growth (OVCAR-8 ovarian),growth (OVCAR-5 ovarian),growth (OVCAR-4 ovarian),growth (SK-OV-3 ovarian),growth (IGROV1 ovarian),growth (OVCAR-3 ovarian),growth (HS 578T breast),growth (NCI/ADR-RES ovarian)
COc1ccc([C@H]2C(C(=O)c3ccc(Cl)cc3)C3(N[C@@H]2c2ccccc2)C(=O)Nc2ccc(Br)cc23)cc1 (stereo partly specified),-64.5% (active),6.66% (active),-81.3% (active),0.589% (active),9.79% (active),0.391% (active),2.8% (active),-7.09% (active),13.9%,12.1%,-10.6% (active),14.9%,-20% (active),17.2%,22.6%,7.23% (active),-30.8% (active),-7.39% (active),-27.2% (active)
C=CC(=O)Nc1ccc(C(=O)/C=C/c2ccc(N(C)CCF)cc2)c(O)c1,-53.4% (active),-25% (active),-60.2% (active),-96.6% (active),-23.7% (active),-68.6% (active),-90.8% (active),17.5%,13.1%,-3.17% (active),3.47% (active),-45.8% (active),-49.3% (active),19.8%,3.61% (active),-53.5% (active),-69% (active),19.7%,0.782% (active)
COc1ccc2c3nc4cc(C)c(C)cc4nc3n(CCN(C)C)c2c1,-4.58% (active),12.6%,-15.6% (active),-67.2% (active),15.6%,-64% (active),-67.5% (active),65.4%,20.1%,4.84% (active),9.26% (active),-56.4% (active),24.5%,-26.1% (active),-12.8% (active),-8.59% (active),-47.1% (active),49.1%,0.91% (active)
C=C1CCC2C3(C)COC(c4cccc(F)c4)OC3CCC2(C)C1CC(O)C1=CCOC1=O (stereo unspecified),75.9%,87.9%,44.3%,57.1%,113%,68.6%,74.7%,125%,23.2%,41%,20.6%,15.1%,76.1%,67.1%,108%,61.1%,62.1%,74.6%,4.5% (active)
COc1cc(NC(=O)CSc2nnc(-c3ccc4nc(-c5ccc(Cl)cc5)[nH]c4c3)o2)cc(OC)c1OC,93.4%,93.1%,70.2%,63.8%,116%,66.1%,67.8%,121%,26.7%,25.1%,21.3%,42.1%,132%,61.9%,101%,73.8%,71.8%,50.6%,99.8%
COc1ccc([C@H]2C(C(=O)c3ccc(Cl)cc3)C3(N[C@@H]2c2ccccc2)C(=O)Nc2ccc(Cl)cc23)cc1 (stereo partly specified),-65.5% (active),4.5% (active),-86.5% (active),-1.98% (active),9.59% (active),1.5% (active),4.6% (active),10.4%,21.9%,12.1%,-11% (active),15.3%,-23.4% (active),20.4%,17.3%,-1.76% (active),-10.8% (active),-10.1% (active),-47.1% (active)
COc1ccc(CN2[C@@H](C(=O)NCc3ccc(C(=O)NO)cc3)Cc3c([nH]c4ccccc34)[C@@H]2C2CC2)cc1,12.2%,28.9%,29%,40.5%,8.46% (active),35.5%,22.5%,-5.06% (active),15%,11%,19.3%,16.7%,11.5%,35.6%,-24.8% (active),18.1%,10.5%,,69.9%
O=C(Nc1cccc(-c2cn(-c3ccc4oc(=O)ccc4c3)nn2)c1)Nc1cc(C(F)(F)F)cc(C(F)(F)F)c1,29.6%,13.5%,24.6%,30.9%,50.9%,12.5%,36.2%,19.6%,27.1%,11.7%,6.66% (active),34.6%,66.4%,7.53% (active),36.5%,29.9%,16.2%,27.7%,50.4%
O=C(Nc1ccc(I)cc1)Nc1nc2ccc([N+](=O)[O-])cc2s1,-91% (active),-93% (active),-97.7% (active),-100% (active),-92% (active),-100% (active),-100% (active),-91.6% (active),-81.1% (active),-58.1% (active),-71.7% (active),-76.1% (active),-98.4% (active),-77.3% (active),-69.9% (active),-95.7% (active),-92% (active),-64.9% (active),-88.4% (active)
CC(C)CCSc1nc(NC2CC2)c(C#N)c(-c2ccc(C(C)C)cc2)n1,98.9%,96.5%,106%,103%,99.4%,108%,99.3%,109%,95.4%,98.9%,101%,110%,,112%,96.5%,113%,117%,108%,108%
COc1ccc2nc(Nc3cccc(NC(=O)c4ccc(CN5CCN(C)CC5)c(C(F)(F)F)c4)c3)ccc2c1,-98.3% (active),-98% (active),-92.6% (active),-48.2% (active),-44.4% (active),-94.8% (active),-33.7% (active),-42.3% (active),-10.5% (active),-44.6% (active),-33% (active),-38.1% (active),-75% (active),-27.1% (active),-48.8% (active),-69.8% (active),-36% (active),,-37.9% (active)
